SMILES strings stand for the structures. Among all 39,000 compounds or so, about 1,500 (3.8%) were called active. What follows is part of a selection rich in actives, with near analogues and random picks from the rest.

The text below walks through data of the antibiotic and cytotoxicity screens of Wong et al. (2023).

In this test the test system is HSkMC (human skeletal muscle cells). The test is described as follows: cytotoxicity call (relative viability < 0.9). The settings on record: 10 µM.
`C[C@@H]1CN([C@@H](C)CO)C(=O)c2cc(C#Cc3ccccc3F)cnc2O[C@@H]1CN(C)C(=O)Cc1cccnc1`: the cytotoxicity call was “inactive”.
Regarding `C[C@@H]1CN([C@@H](C)CO)C(=O)Cc2cc(NC(=O)NC3CCCCC3)ccc2O[C@@H]1CN(C)Cc1ccc(Cl)c(Cl)c1`, the cytotoxicity call is “inactive”.
As to `C[C@H](CO)N1C[C@H](C)[C@@H](CN(C)CC2CCCCC2)Oc2ccc(NC(=O)Nc3ccc(C(F)(F)F)cc3)cc2C1=O`, the cytotoxicity call was “inactive”.
`C[C@H]1CN([C@@H](C)CO)C(=O)c2cc(NC(=O)CCC(F)(F)F)ccc2O[C@@H]1CN(C)C(=O)Nc1ccc(C(F)(F)F)cc1`: the cytotoxicity call is “inactive”.
Turning to `C[C@H]1CN([C@@H](C)CO)C(=O)Cc2cc(NC(=O)CCN3CCOCC3)ccc2O[C@@H]1CN(C)Cc1ccc(C(=O)Nc2ccccc2N)cc1`, the cytotoxicity call is “inactive”.
In the case of `CCCCCCc1ccc(O)cc1O` [listing 1 of 2 here] it was “active”; in that of `CCCCCCc1ccc(O)cc1O` [listing 2 of 2 here], “active”.
Consider `COc1ccc(S(=O)(=O)N[C@H]2CC[C@@H](CC(=O)N3CCN(c4ccccc4)CC3)O[C@@H]2CO)cc1`, for which the cytotoxicity call was “inactive”.
The result for `C[C@@H]1CN([C@@H](C)CO)C(=O)c2cc(NS(=O)(=O)c3ccc(Cl)cc3)ccc2O[C@@H](C)CCCCO[C@H]1CN(C)C(=O)Cc1ccccc1` reads “inactive”; that for `COc1ccc(S(=O)(=O)N(C)C[C@H]2Oc3c(NC(=O)Nc4c(C)noc4C)cccc3C(=O)N([C@@H](C)CO)C[C@H]2C)cc1`, “inactive”.
`C[C@H](CO)N1C[C@H](C)[C@H](CN(C)Cc2ccc(Oc3ccccc3)cc2)Oc2c(NC(=O)Nc3cccc4ccccc34)cccc2C1=O`: the cytotoxicity call is “inactive”.
The result for `CC[C@H](C)[C@H]1O[C@]2(CC[C@@H]1C)C[C@@H]1C[C@@H](C/C=C(\C)[C@@H](O[C@H]3C[C@H](OC)[C@@H](O[C@H]4C[C@H](OC)[C@@H](O)[C@H](C)O4)[C@H](C)O3)[C@@H](C)/C=C/C=C3\CO[C@@H]4[C@H](O)C(C)=C[C@@H](C(=O)O1)[C@]34O)O2` reads “active”; that for `CO[C@H]1/C=C\C=C(/C)C(=O)NC2=CC(=O)C(NCCN(C)C)=C(C[C@@H](C)C[C@H](OC)[C@H](O)[C@@H](C)/C=C(\C)[C@@H]1OC(N)=O)C2=O`, “active”; that for `COC1CC(OC2C(C)=CCC3CC(CC4(CCC(C)C(C5CCCCC5)O4)O3)OC(=O)C3C=C(C)C(=NO)C4OCC(=CC=CC2C)C34O)OC(C)C1O` (stereo not given), “active”.
In the case of `CC(C)NC(=O)Nc1cccc2c1O[C@H](CN(C)C(=O)Nc1ccc3c(c1)OCO3)[C@@H](C)CN([C@@H](C)CO)C2=O`, the cytotoxicity call is “inactive”.
As to `COc1ccc(S(=O)(=O)Nc2ccc3c(c2)C(=O)N([C@H](C)CO)C[C@H](C)[C@H](CN(C)C(=O)NC2CCCCC2)OCCCC[C@H](C)O3)cc1`, the cytotoxicity call is “inactive”.
For the compound `C[C@@H]1CN([C@@H](C)CO)C(=O)c2cc(NC(=O)CCC(F)(F)F)ccc2O[C@@H](C)CCCCO[C@@H]1CN(C)C(=O)Nc1ccc(C(F)(F)F)cc1`, the cytotoxicity call is “inactive”.
`O=C(Cc1ccncc1)Nc1ccc2c(c1)[C@@H]1C[C@H](CC(=O)N3CCc4ccccc4C3)O[C@@H](CO)[C@@H]1O2`: the cytotoxicity call was “inactive”.
Take `C[C@H]1CN([C@@H](C)CO)C(=O)Cc2cc(NC(=O)Nc3cccc4ccccc34)ccc2O[C@@H]1CN(C)C(=O)Nc1ccc(C(F)(F)F)cc1`: the cytotoxicity call was “inactive”.
Turning to `O=C1OCCN/C1=C/C(=O)c1ccccc1`, the cytotoxicity call is “inactive”.
`C[C@@H]1CN([C@H](C)CO)C(=O)c2cc(NC(=O)Nc3ccccc3)ccc2O[C@@H]1CN(C)C(=O)Nc1cccc2ccccc12`: the cytotoxicity call was “active”.
Turning to `CC[C@H](C)C[C@H](C)CCCCCCCCC(=O)N[C@H]1C[C@@H](O)[C@@H](NCCN)NC(=O)[C@@H]2[C@@H](O)CCN2C(=O)[C@H]([C@H](O)CCN)NC(=O)[C@H]([C@H](O)[C@@H](O)c2ccc(O)cc2)NC(=O)[C@@H]2C[C@@H](O)CN2C(=O)[C@H]([C@@H](C)O)NC1=O`, the cytotoxicity call is “inactive”.
For `CC(N)(Cc1ccc(O)c(O)c1)C(=O)O` (stereo not given) [listing 1 of 2 here], the cytotoxicity call was “inactive”.
In the case of `CC(N)(Cc1ccc(O)c(O)c1)C(=O)O` (stereo not given) [listing 2 of 2 here] it was “inactive”.
The result for `C[C@@H]1CN([C@H](C)CO)C(=O)c2cc(NS(=O)(=O)c3ccc(Cl)cc3)ccc2O[C@@H](C)CCCCO[C@H]1CN(C)C(=O)Nc1ccc(C(F)(F)F)cc1` reads “active”.
In the case of `C[C@H]1CN([C@@H](C)CO)C(=O)Cc2cc(NC(=O)Nc3ccc(C(F)(F)F)cc3)ccc2O[C@H]1CN(C)Cc1ccccc1` it was “active”.
Consider `CO[C@@H](CN(C)S(=O)(=O)c1ccc(C)cc1)[C@@H](C)CN([C@@H](C)CO)S(=O)(=O)c1cccc(Cl)c1`, for which the cytotoxicity call was “inactive”.
For the compound `Cc1ccc(S(=O)(=O)Nc2ccc3c(c2)C(=O)N([C@H](C)CO)C[C@@H](C)[C@H](CN(C)Cc2ccccc2)OCCCC[C@@H](C)O3)cc1`, the cytotoxicity call was “inactive”.
As to `C[C@@H]1CN([C@@H](C)CO)C(=O)c2cc(NC(=O)CCC(F)(F)F)ccc2O[C@@H](C)CCCCO[C@H]1CN(C)C(=O)C1CCCCC1`, the cytotoxicity call is “inactive”.
`C[C@@H]1CN([C@H](C)CO)C(=O)c2cccc(NC(=O)c3ccc(-c4nccs4)cc3)c2O[C@H]1CN(C)Cc1ccc(Oc2ccccc2)cc1`: the cytotoxicity call is “inactive”.
In the case of `COc1ccc2c3c([nH]c2c1)[C@@H](CO)N(C[C@]13CCN(CC1)CC1CCCCC1)C(=O)Nc1c(noc1C)C`, the cytotoxicity call is “inactive”.
In the case of `C[C@@H]1CCCCO[C@@H](CN(C)C(=O)Cc2ccccc2)[C@H](C)CN([C@@H](C)CO)C(=O)c2cc(NC(=O)C3CCCCC3)ccc2O1`, the cytotoxicity call is “inactive”.
As for `C[C@@H]1CN([C@@H](C)CO)C(=O)c2cc(NC(=O)Nc3ccc4c(c3)OCO4)ccc2O[C@@H](C)CCCCO[C@@H]1CN(C)S(=O)(=O)c1cccs1`, the cytotoxicity call is “inactive”.
Take `CCc1nnc(SCC(=O)O)n1N`: the cytotoxicity call is “inactive”.
Turning to `C[C@H]1CN([C@@H](C)CO)C(=O)c2cccc(NC(=O)Nc3ccc(C(F)(F)F)cc3)c2O[C@H]1CN(C)Cc1ccc2c(c1)OCO2`, the cytotoxicity call was “inactive”.
`COC(=O)C=CC(=O)OC`: the cytotoxicity call was “inactive”.
For `O=C1CN(S(=O)(=O)Cc2ccccc2)C[C@H]2[C@H](c3ccc(C#Cc4ccc(F)cc4)cc3)[C@@H](CO)N12`, the cytotoxicity call is “active”.
As to `O=C(O)/C=C\C(=O)Nc1cccc(C(=O)O)c1`, the cytotoxicity call is “inactive”.
As for `C[C@@H]1CN([C@@H](C)CO)C(=O)c2cc(NS(C)(=O)=O)ccc2O[C@@H]1CN(C)S(=O)(=O)c1ccc(Cl)cc1`, the cytotoxicity call is “inactive”.
For `O=C(C[C@@H]1C[C@H]2c3cc(NC(=O)NC4CCCC4)ccc3O[C@H]2[C@H](CO)O1)NCc1ccc(-c2ccccc2)cc1`, the cytotoxicity call is “active”.
